Screening data (PubChem BioAssay)
SUMO Mot1 rescue = inhibitors of SUMOylation pathway: yeast Mot1-301 growth rescue; actives 1% (n = 320,000); S. cerevisiae Mot1-301 growth rescue, ATP luminescence, 38.5C; percent above DMSO median, 100 means doubled; growth rescue, % at 18.8 µM; AID 2716;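 active means every valid replicate shows activation above 250% relative to neutral control wells; inactive means the rest, any valid replicate at or below 250%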;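 further: OY570 slx delta 5 strain wells were the positive control but not used for scaling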
HIF act = HIF pathway transcriptional activation | actives 0.32% (n = 300,000) | activation, % at 7.5 µM (by protocol) | U2OS HRE-luciferase reporter, luminescence; normalized: DMSO 0%, desferrioxamine 100% | AID 1910;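 active means mean activation of at least 10% of the iron chelator positive control signal, with at least half of replicates also reaching 10%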
ALR inh = inhibitors of human sulfhydryl oxidase ALR; P55789; purified ALR, DTT oxidation, H2O2 HRP-luminol luminescence; inhibition, % (no concentration beside the values); actives 3.8% (n = 290,000); AID 485317;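 active means mean replicate inhibition above about 79%, with every replicate also reaching it, limit read from the data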
Target sequence (P55789 whole entry, looked up): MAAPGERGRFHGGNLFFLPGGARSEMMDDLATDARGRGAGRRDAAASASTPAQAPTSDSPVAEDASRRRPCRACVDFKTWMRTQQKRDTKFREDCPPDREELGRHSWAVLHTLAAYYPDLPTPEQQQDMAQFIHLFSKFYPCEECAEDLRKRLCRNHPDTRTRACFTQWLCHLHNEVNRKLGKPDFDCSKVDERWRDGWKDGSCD
M18AAP inhibitor = blocks P. falciparum M18 aspartyl aminopeptidase; recombinant PfM18AAP, H-Glu-NHMec fluorogenic cleavage; inhibition, % at 7.35 µM; actives 1.2% (n = 290,000); AID 1822;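 active means inhibition above the campaign mean inhibition over all tested compounds plus 3 SD, cut at about 28% in these data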;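 further: 0% = plate median of test compound wells and 100% = 2 mM ZnCl2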
Active calls of the source: *; ? = inconclusive; nt = not tested or not shown. An excerpt weighted towards active compounds, which were near 5.3% of everything screened.

SMILES	SUMO Mot1 rescue	HIF act	ALR inh	M18AAP inhibitor
CCOc1ccc(NC(=O)CN2CCN(CC(=O)Nc3ccc(C(N)=O)cc3)CC2)cc1	8.0	-0.6	-15.3	-15.0
N#Cc1ccc(COC(=O)CSc2nnc(N)s2)cc1	0.6	0.0	97.1*	-9.1
Cc1ccc(N=Nc2c(N)[nH]n3c(=O)cc(-c4ccccc4)nc23)cc1	534.9	nt	-3.2	-10.6
CCOC(=O)Cc1csc(SCC(=O)Nc2cc(C)ccc2OC)n1	5.9	-0.4	1.5	-3.1
COc1ccc(N(CC(=O)Nc2cc(Cl)ccc2C)S(=O)(=O)c2c(C)n[nH]c2C)cc1	6.4	1.0	0.2	-12.4
COC(=O)c1ccccc1NC1OC(=O)c2ccccc21 (centres undefined)	18.5	0.2	10.8	-2.1
CCOc1ccc(C(=O)CN2CCN(S(=O)(=O)c3ccc(F)cc3)CC2)cc1	6.7	0.3	5.4	-4.6
O=C(c1ccc(S(=O)(=O)c2ccc(F)cc2)c([N+](=O)[O-])c1)N1CCCCCC1	-4.1	-0.6	96.1*	-4.6
CCOc1ccc(NC(=O)c2ccc(NC(=O)c3ccc(CN4CCOCC4)cc3)cc2)cc1	-10.5	-1.0	-8.8	2.3
COc1cc(NS(=O)(=O)c2ccc(NC(=O)COc3ccccc3C)cc2)nc(OC)n1	4.7	nt	98.8*	5.3
N/C(=N\O)c1ccc(N2CCN(c3ncccc3C(F)(F)F)CC2)nc1	112.5	5.0	91.2*	-4.0
O=C(Nc1ccc(Br)cc1)c1ccccc1Br	53.9	6.0	-1.2	-0.5
CCCCNC(=O)CCCCCNS(=O)(=O)c1ccc(Br)cc1	23.4	-1.1	0.5	6.3
CCn1c(-c2c(Cl)c(C)nn2C)n[nH]c1=S	108.8	-0.1	49.0	31.6*
COc1ccc(C(=O)N2CCN=C2SCc2cccnc2)cc1OC	-11.1	nt	100.3*	3.6
S=C(N/N=C/c1ccc(Cl)cc1)N1CCOCC1	14.7	3.0	11.7	29.9*
COC(=O)CCN1CCC(c2cc(-c3cccc(C(F)(F)F)c3)n[nH]2)CC1	319.6*	-5.0	3.8	-15.6
Cc1ccc(NS(=O)(=O)c2cc([N+](=O)[O-])ccc2NNC(=S)Nc2cccc(Cl)c2)c(C)c1	1.6	-1.6	15.1	31.7*
COc1cccc(/C=N/NC(=O)CSc2ccccc2C)c1O	nt	12.1*	nt	7.2
Nc1ccc(N2CCN(c3ccccc3)CC2)c(F)c1	76.5	2.9	78.8*	6.7
CN1CCN(NC(=S)Nc2ccccc2)CC1	16.5	0.2	-3.9	0.0
COc1ccccc1OCC(=O)Nc1cc(NC(=O)COc2ccccc2OC)cc(C(=O)O)c1	303.4	-1.3	98.4*	8.6
COc1cccc2sc(Nc3nc(-c4ccccn4)cs3)nc12	7.8	94.1*	-11.1	22.8
Cn1c(-c2sc(=S)n(-c3ccccc3)c2N)nc2ccccc21	-2.5	2.2	-5.2	0.4
CSc1nc2c(c(=O)[nH]1)CCCC2	285.4	-0.2	-5.2	-5.9
SMILES	SUMO Mot1 rescue	HIF act	ALR inh	M18AAP inhibitor
CCOC(=O)Oc1c(OC)cc(C(=O)O[C@@H]2C[C@@H]3CN4CCc5c([nH]c6cc(OC)ccc56)[C@H]4C[C@@H]3[C@H](C(=O)OC)[C@H]2OC)cc1OC	1.3	nt	-4.5	nt
COC(=O)[C@@H]1C[C@@]2(O)[C@@H](O)[C@@H](O)[C@@H](O)C[C@H]2N1Cc1ccc(Cl)cc1	-7.6	0.2	0.1	nt
Oc1ccc(Nc2nc(-c3ccc(O)cc3)cs2)cc1	5.7	0.3	100.0*	7.8
O=C(c1ccc(Br)o1)N1CCN=C1SCc1cccnc1	-6.4	nt	99.7*	7.0
Cc1ccn2c(NC3CCCC3)c(-c3ccccn3)nc2c1	nt	6.6	97.8*	-5.1
COc1ccccc1-c1cc(C(F)(F)F)nc(S(=O)(=O)CCCC(=O)N2CCOCC2)n1	11.0	15.3*	nt	-7.2
CC1(C)O[C@H]2CC(=O)OC[C@]23[C@H]2CC[C@@]4(C)[C@H](c5ccoc5)OC(=O)[C@H]5O[C@]54[C@]2(C)[C@@H](O)C[C@@H]13	15.6	nt	-2.2	nt
Cc1cc(NCCO)nc(N2CCOCC2)n1	-9.2	-0.5	3.7	-2.3
COc1ccc(OCc2cc(C(=O)NC3CCc4ccccc43)no2)c(Cl)c1 (centres undefined)	-6.5	-0.4	-3.9	-9.3
C=CCSc1ncnc2c1oc1nc3c(cc12)COC(C)(C)C3	-12.6	0.5	-6.3	4.8
CC(=O)NCC(=O)NNC1CC(=O)N(c2cccc(Cl)c2)C1=O (centres undefined)	6.1	-0.4	29.5	9.2
CC[n+]1c(/C=C/N(C)c2ccccc2)oc2ccc(F)cc21	-12.3	-0.6	2.6	30.7*
CC(C)Oc1cccc(C(=O)N/N=C/c2coc3ccccc3c2=O)c1	12.2	nt	97.5*	12.3
Cc1cc(C)nc(NS(=O)(=O)c2ccc(NC(=O)NC3CCCCC3)cc2)n1	4.0	-0.2	98.4*	3.8
COc1ccc(/C=C2\CCC/C(=C\C=N\N(C)C)C2=O)cc1	-15.3	-0.1	-18.0	12.7
CC(=NNS(=O)(=O)c1cccc([N+](=O)[O-])c1)c1ccc(-n2ccnc2)cc1	24.8	nt	11.2	nt
CNC(=O)c1c(NC(=O)c2ccco2)sc2c1CCC2	-17.7	0.8	?	10.3
O=C(CNC(=O)C1COc2ccccc2O1)N/N=C/c1ccc(O)cc1O (centres undefined)	-19.4	0.4	67.2	5.9
CCN1CCN(C(=S)NC(C)c2ccccc2)CC1 (centres undefined)	103.8	0.0	-3.3	3.2
Cc1ccc(S(=O)(=O)N2[C@@H](c3ccc(Cl)cc3)C(C(=O)O)=CC[C@H]2c2ccc(Cl)c(Cl)c2)cc1	-19.9	nt	88.5*	nt
CC(C)=NNc1nc(-c2ccccc2)cs1	6.6	1.1	97.4*	12.7
CC1CC(C)CN(c2cc3c(cc2[N+](=O)[O-])C(=O)N(c2ccccc2)C3=O)C1 (centres undefined)	-17.7	0.1	-10.9	-4.6
O=C(NCC1(c2ccccc2)CCCC1)c1cccc(Br)c1	-10.9	-0.3	2.3	-7.0
CN(C)c1ccc(/C=N/NC(=O)c2ccco2)cc1	66.8	1.7	98.6*	-6.0
O=[N+]([O-])c1cccc(S(=O)(=O)N/N=C/c2ccc(O)cc2)c1	-2.5	-0.5	93.1*	7.8
O=C1CCCCN1CC(=O)N1CCCC(Nc2ccc(F)c(F)c2)C1 (centres undefined)	-9.1	0.2	25.5	7.6
COc1ccc(N(C)C(=S)Nc2ccc3nc(C)c(C)nc3c2)cc1	7.2	0.4	98.2*	14.6
CC1=NN(C2=NS(=O)(=O)c3ccccc32)C(C)(O)C1 (centres undefined)	-6.4	-0.3	38.4	31.0*
O=C(Nc1cccc(F)c1)c1ccc2c(c1)OCCO2	478.7*	4.2	3.5	3.4
